A number with no mark means an inactive call. Records with an inconclusive call do not appear. The source made the active and inactive calls. Unless noted, calls come from the whole dose curve; as a rule, active = well fitted curve in either direction with a large enough effect (not every such curve was filed as active); inconclusive = small, poorly fitted or top-dose-only effect, or another doubt; inactive = flat fitted curve, though single readings scatter. Some results are limits rather than exact numbers.

These results are taken from PubChem BioAssay (NCATS).

In assay [1] the target is Lysosomal acid glucosylceramidase (Homo sapiens) (UniProt P04062). Briefly: Glucocerebrosidase-p2 (AID 348; in the data active = potency below about 10 µM; note: potency is the fitted concentration of half-maximal effect). As to conditions: purified GBA, blue fluorogenic substrate, 40 min. The method in brief: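 Compounds titrated from 0.6 nM upwards against 0.2 nM enzyme in pH 5.9 citric acid/KH2PO4, taurocholate, tween-20; blue fluorogenic substrate 80 uM, 40 min room temperature, stopped and read Ex 365/Em 440 for AC50.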
Lysosomal acid glucosylceramidase (Homo sapiens), sequence (P04062 whole entry, looked up): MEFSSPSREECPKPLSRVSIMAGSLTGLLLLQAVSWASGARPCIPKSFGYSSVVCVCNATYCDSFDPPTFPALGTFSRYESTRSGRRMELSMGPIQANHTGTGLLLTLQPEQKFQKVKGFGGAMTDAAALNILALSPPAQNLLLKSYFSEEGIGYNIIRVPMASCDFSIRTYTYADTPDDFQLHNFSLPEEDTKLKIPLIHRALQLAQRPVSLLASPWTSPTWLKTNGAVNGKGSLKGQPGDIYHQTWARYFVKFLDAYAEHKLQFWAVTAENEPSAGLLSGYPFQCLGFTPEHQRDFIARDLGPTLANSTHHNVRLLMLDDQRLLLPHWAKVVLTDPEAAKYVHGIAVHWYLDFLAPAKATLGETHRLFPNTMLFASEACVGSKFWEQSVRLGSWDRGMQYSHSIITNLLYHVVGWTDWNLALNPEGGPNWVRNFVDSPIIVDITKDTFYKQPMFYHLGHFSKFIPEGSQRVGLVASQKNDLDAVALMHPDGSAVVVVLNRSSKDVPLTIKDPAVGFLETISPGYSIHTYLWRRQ

Assay [2] in a line: AP1 Signaling Pathway (AID 357).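 Note: ME-180 reporter cells stimulated with EGF at its EC50 level; % is set by controls: 0 for no effect and ±100 for the full control effect.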 As to conditions: ME-180 AP-1-bla reporter, EGF-induced, beta-lactamase ratio, 5 h; at 7.69 µM (top of the series) unless noted. The method in brief:
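Titration-series screen for positive or negative modulators of EC50 EGF-induced signaling in ME-180 cells carrying an AP-1-driven beta-lactamase reporter. After 5 hours at 37 degrees Celsius, CCF4 460nm/530nm emission ratio gave %Activity; AC50 values derived.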

Assay [3] has as its target Cytochrome P450 1A2 (Homo sapiens) (UniProt P05177). Briefly: p450-cyp1a2 (AID 410; calls by dose curve; note: potency is the fitted concentration of half-maximal effect;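 for activity change, negative = inhibition: -100% = full effect of reference inhibitor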). The following applies: recombinant CYP1A2, luciferin-ME demethylation, luminescence; series mostly up to 57 µM. Put shortly: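 Luminescent readout of luciferin formed from Luciferin-ME by human CYP1A2; data normalized against complete inhibition by 57 uM furafylline. Enzyme 20nM, substrate 100uM at Km, 100mM KPO4 buffer, 60 min reaction at room temperature.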

Assay [4] in a line: NFAT Signaling Pathway (AID 444).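 Note: carbachol stimulus at about its EC50 of 1 µM final; % is set by controls: 0 for no effect and ±100 for the full control effect.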 As to conditions: Jurkat NFAT-bla M1, carbachol, beta-lactamase ratio, 5 h; at 7.69 µM (top of the series) unless noted. Put shortly:
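Read-out: CCF4 FRET ratio (460 nm/530 nm) after 1 h RT dye loading, used for %activity and AC50 from titration series. Cells: Jurkat NFAT-β-lactamase/M1 line, treated with compound plus 1 uM carbachol for 5 h, 37 °C.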

The nature of assay [5]: Stat Signaling Pathway (AID 446).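 Note: ME-180 cervical cancer cells given 40 pM IL-6 alongside compound; SIE-controlled beta-lactamase reporter measured as 460/530 nm FRET emission ratio; % is set by controls: 0 for no effect and ±100 for the full control effect.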 As to conditions: ME-180 (cervical carcinoma) SIE beta-lactamase reporter, IL-6 stimulated, 5 h; at 7.69 µM (top of the series) unless noted. The method in brief: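 IL-6/STAT signaling read in ME-180 cells via an SIE beta-lactamase reporter. Stimulus was 40 pM IL-6 (its AC50) for 5 hrs, so both activation and inhibition register.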
Assay [6] concerns the target Glucocorticoid receptor (Homo sapiens) (UniProt P04150). The assay can be described thus: GR-EFC Redistribution (AID 451; calls by dose curve; note: potency is the fitted concentration of half-maximal effect). As to conditions: CHO-K1 GR-EFC translocation, beta-gal luminescence, 2 h. Put shortly:
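Translocation of GR-ED fusion to nuclear EA restores b-gal, read by luminescence after 1 h room-temperature detection. Engineered CHO-K1 biosensor cells, 1,000/well, exposed 2 h at 37 C to titrations up to 46 uM final.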

The target of assay [7] is Mitogen-activated protein kinase 10 (Mus musculus) (UniProt Q61831). Briefly: JNK3 AlphaScreen Assay (AID 530).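 Note: kinase came from lysate of stimulated human HepG2 cells; signal reports phosphorylation of biotinylated GST-cJun 1-79 at Ser73 with 10 µM ATP; % is set by controls: 0 for no effect and ±100 for the full control effect.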 The following applies: JNK3 lysate, c-Jun phosphorylation; series mostly up to 57.1 µM. Put shortly:
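Compound titrations were preincubated 15 minutes at room temperature with substrate, antibody and pre-activated JNK3-containing HepG2 lysate. Reactions were started with 10 uM ATP and stopped with EDTA-containing bead buffer for AlphaScreen detection.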
A general note: Alpha assays give light when donor and acceptor beads are brought close together.

Assay [8] concerns the target 3',5'-cyclic-AMP phosphodiesterase 4B (Homo sapiens) (UniProt Q07343). Briefly: qHTS Assay for Inhibitors of PDE-IV (AID 607; active = well fitted activation curve with a large enough effect in the main read-out, with a control signal flat, not every such curve was filed as active; note: % of control where 0% means no effect). The following applies: HEK293 ACTOne CNG channel cells, membrane potential fluorescence; series mostly up to 22.9 µM. The method in brief: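 Live HEK293 cells with a modified cyclic nucleotide-gated (CNG) channel report intracellular cAMP via membrane-potential dye fluorescence (ex 535/em 590 nm). Endogenous PDE-IV was targeted. Compounds were tested at up to 22.9 uM final; RO 20-1724 100 uM served as control.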
A general note: qHTS replaces the single test concentration by a dilution series.

In assay [9] the target is Cytochrome P450 3A4 (Homo sapiens) (UniProt P08684). The assay can be described thus: qHTS Assay for Activators of Cytochrome P450 3A4 (AID 885; active = well fitted curve in the direction sought with a large enough effect; an effect the other way counts as inactive or inconclusive; note: nearly all actives have a fitted effect of over 65% in size). The following applies: recombinant CYP3A4, Luciferin-PPXE luminescence, 60 min; series mostly up to 57.1 µM. The method in brief:
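Quantitative HTS format: compounds preincubated with 20nM human CYP3A4 and Luciferin-PPXE substrate at KM, reaction started by NADPH regeneration, stopped after 60 min, luciferase luminescence read 20 min later.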

Assay [10] can be described thus: Primary qHTS for small molecule stabilizers of the endoplasmic reticulum resident proteome: Secreted ER Calcium Modulated Protein (SERCaMP) assay (AID 1508630; active = well fitted curve in the direction sought with a large enough effect; an effect the other way counts as inactive or inconclusive; note: % is set by controls: 0 for no effect and ±100 for the full control effect). As to conditions: SH-SY5Y GLuc-SERCaMP (Gaussia luciferase released on ER calcium loss) secretion, thapsigargin, luminescence; series mostly up to 38.4 µM. The method in brief:
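GLuc-SERCaMP-expressing SH-SY5Y cells, pretreated 16 h with compound, are challenged with thapsigargin to empty ER calcium stores; after 4 h, coelenterazine is added directly to the medium and luminescence is imaged.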

Assay [11] addresses Cytochrome P450 3A4 (Homo sapiens) (UniProt P08684). Briefly: qHTS Assay for Inhibitors and Substrates of Cytochrome P450 3A4 (AID 884; active = well fitted curve in the direction sought with a large enough effect; an effect the other way counts as inactive or inconclusive; note: potency is the fitted concentration of half-maximal effect; nearly all actives have a fitted effect of over 50% in size). As to conditions: recombinant CYP3A4, Luciferin-PPXE luminescence; series mostly up to 57.1 µM. Put shortly: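 20 nM human CYP3A4 with 25 uM Luciferin-PPXE (at KM) in 200 mM KPO4, preincubated 10 min with compound; NADPH regeneration started a 60 min RT reaction. Luciferin detected by luminescence, normalized to 57 uM ketoconazole as full inhibition.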

3',5'-cyclic-AMP phosphodiesterase 4B (Homo sapiens), sequence (Q07343 whole entry, looked up): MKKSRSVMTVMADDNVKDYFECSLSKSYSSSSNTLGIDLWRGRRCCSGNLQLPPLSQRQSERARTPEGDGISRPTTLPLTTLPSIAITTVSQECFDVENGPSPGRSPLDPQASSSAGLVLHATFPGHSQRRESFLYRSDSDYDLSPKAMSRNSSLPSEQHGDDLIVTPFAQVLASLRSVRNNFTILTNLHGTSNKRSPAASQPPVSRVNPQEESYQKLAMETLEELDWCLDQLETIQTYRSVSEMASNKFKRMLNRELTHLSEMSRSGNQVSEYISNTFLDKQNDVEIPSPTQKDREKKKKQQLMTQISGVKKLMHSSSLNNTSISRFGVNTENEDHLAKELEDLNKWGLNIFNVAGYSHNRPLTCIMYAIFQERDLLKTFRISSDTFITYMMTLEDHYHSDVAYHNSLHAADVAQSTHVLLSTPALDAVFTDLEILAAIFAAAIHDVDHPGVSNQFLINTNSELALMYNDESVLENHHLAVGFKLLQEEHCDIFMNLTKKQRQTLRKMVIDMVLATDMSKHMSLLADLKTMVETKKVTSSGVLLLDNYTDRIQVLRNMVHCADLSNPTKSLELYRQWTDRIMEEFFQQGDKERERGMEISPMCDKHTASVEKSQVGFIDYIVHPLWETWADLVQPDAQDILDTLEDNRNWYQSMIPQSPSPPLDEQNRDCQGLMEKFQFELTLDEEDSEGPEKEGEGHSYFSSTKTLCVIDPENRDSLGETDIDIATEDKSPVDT
Cytochrome P450 3A4 (Homo sapiens), sequence (P08684 whole entry, looked up): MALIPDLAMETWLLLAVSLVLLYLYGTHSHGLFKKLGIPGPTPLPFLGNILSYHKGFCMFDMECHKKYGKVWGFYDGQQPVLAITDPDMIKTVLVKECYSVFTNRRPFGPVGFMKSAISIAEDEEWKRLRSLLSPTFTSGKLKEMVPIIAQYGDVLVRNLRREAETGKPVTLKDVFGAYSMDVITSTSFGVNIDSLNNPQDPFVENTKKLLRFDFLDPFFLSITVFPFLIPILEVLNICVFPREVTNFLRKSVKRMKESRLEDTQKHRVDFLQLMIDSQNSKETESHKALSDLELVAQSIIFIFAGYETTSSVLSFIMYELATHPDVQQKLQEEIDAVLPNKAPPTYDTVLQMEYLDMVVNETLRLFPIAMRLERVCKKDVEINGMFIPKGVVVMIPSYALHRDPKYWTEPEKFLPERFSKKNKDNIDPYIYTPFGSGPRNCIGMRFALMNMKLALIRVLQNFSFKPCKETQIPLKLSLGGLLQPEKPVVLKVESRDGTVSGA
Glucocorticoid receptor (Homo sapiens), sequence (P04150 whole entry, looked up, the tested form may be a part): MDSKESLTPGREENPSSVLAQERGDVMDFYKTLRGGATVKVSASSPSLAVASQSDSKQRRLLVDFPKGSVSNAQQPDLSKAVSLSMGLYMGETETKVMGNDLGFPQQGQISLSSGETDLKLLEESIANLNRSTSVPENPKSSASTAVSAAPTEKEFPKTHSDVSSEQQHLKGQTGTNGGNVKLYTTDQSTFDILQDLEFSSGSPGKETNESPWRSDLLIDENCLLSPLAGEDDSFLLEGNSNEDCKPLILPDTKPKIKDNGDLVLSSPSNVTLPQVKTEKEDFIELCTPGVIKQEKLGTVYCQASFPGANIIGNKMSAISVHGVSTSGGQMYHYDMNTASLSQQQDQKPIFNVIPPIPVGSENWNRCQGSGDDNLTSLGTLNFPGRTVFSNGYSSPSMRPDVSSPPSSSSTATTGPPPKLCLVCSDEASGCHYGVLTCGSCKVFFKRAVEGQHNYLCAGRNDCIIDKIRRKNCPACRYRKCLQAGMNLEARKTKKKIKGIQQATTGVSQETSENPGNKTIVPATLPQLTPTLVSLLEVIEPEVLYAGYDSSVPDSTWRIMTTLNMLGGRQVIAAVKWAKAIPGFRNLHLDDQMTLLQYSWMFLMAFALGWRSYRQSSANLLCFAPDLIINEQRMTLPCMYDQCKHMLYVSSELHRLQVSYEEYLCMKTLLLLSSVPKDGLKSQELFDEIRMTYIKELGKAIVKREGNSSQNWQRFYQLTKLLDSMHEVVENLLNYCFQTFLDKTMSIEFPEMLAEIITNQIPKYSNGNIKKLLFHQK
Cytochrome P450 1A2 (Homo sapiens), sequence (P05177 whole entry, looked up): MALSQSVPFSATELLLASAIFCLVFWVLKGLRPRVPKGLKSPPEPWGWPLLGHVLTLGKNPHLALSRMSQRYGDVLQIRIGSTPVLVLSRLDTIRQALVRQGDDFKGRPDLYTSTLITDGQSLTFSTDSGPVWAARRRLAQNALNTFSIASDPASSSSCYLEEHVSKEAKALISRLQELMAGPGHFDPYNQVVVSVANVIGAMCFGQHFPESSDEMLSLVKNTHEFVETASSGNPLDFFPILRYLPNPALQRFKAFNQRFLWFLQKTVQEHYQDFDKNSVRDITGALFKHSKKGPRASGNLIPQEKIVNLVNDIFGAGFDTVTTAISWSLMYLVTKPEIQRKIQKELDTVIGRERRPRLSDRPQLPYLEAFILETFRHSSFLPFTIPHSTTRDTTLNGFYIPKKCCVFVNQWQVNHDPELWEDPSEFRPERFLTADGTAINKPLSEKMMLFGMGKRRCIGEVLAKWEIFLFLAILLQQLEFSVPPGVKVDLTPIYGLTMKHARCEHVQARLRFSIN

Take `Cn1c(=O)c(CCc2ccccc2)nc2cncnc21`: the Potency in assay [1] is > 11.4 µM; in assay [3] it was 7.94 µM (active); in [6], > 46 µM. The activity change, negative = inhibition in [2] was -10.9%; in assay [4], -3.66%. Moreover, in assay [5], the activity, negative = inhibition is -13.2%. The Potency result in assay [7], in assay [8] and in [9] was “inactive” throughout. For the same molecule, in [10], the outcome was inactive.

On to `O=S(=O)(c1ccccc1)N1CCC[C@@]2(CCN(c3cccc(-c4ccccc4)c3)C2)C1`, for which the figures for the Potency in assay [1], in [3] and in [6] were > 11.4 µM, 15.8 µM (active) and > 46 µM, respectively. The values for the activity change, negative = inhibition in assay [2] and in assay [4] were -23.9% and -13.7%, respectively. For the same molecule, the activity, negative = inhibition in assay [5] was -8.6%. In addition, the Potency entry in [7], in assay [8] and in assay [9] was “inactive” throughout. Also, the result in [10] was inactive.

Take `COc1ccc(NC(=O)N2CCCC3(CCN(C(=O)c4ccco4)CC3)C2)cc1`: the figures for the Potency in assay [1] and in [6] were > 11.4 µM and > 46 µM, respectively. The activity change, negative = inhibition was -17.6% in assay [2] and 7.9% in assay [4]. Further, the Potency result in [3], in assay [7], in assay [8] and in assay [9] was “inactive” in each case. In addition, the activity, negative = inhibition in [5] is -11.8%. For the same molecule, the outcome in assay [10] was inactive.

On to `O=C(c1cc(C(F)(F)F)cc(C(F)(F)F)c1)N1CCC2(CC1)CN(Cc1ccncc1)C2`, for which the Potency in assay [1] was > 11.4 µM; in assay [3], 20 µM (active); in [6] it was > 46 µM. Also, the activity change, negative = inhibition is -12.2% in [2] and -6.5% in assay [4]. For the same molecule, the activity, negative = inhibition in [5] was 5.6%. Further, the Potency result in [7], in assay [8] and in assay [9] was “inactive” throughout. In assay [10], the result was inactive.

Regarding `O=C(c1cccc(F)c1)N1CCC2(CCCN(c3ccc(-c4ccccc4)cc3)C2)CC1`, the Potency in [1] was > 11.4 µM; in assay [3], 15.8 µM (active); in assay [6], > 46 µM. The values for the activity change, negative = inhibition in [2] and in assay [4] were 6.64% and -3.55%, respectively. In addition, the activity, negative = inhibition in [5] is 1.09%. Also, the Potency result in assay [7], in assay [8] and in assay [9] was “inactive” each time. For the same molecule, the outcome in assay [10] was inactive.

Consider `O=C(c1cccc(F)c1)N1CCC[C@@]2(CCN(c3cccc(-c4ccccc4)c3)C2)C1`, for which the Potency in assay [1] was > 11.4 µM; in [3], 15.8 µM (active); in assay [6], > 46 µM; in [11], 7.94 µM (active). Besides, the figures for the activity change, negative = inhibition in [2] and in assay [4] were 4.68% and -14.4%, respectively. The activity, negative = inhibition in assay [5] is -5.9%. Besides, the Potency result in assay [7], in assay [8] and in [9] was “inactive” in each case. In addition, the result in assay [10] was inactive.

For `COc1ccc(NC(=O)N2CCCC3(CCN(C(=O)c4ccc(OC)cc4)CC3)C2)cc1`, the Potency is > 11.4 µM in assay [1] and > 46 µM in assay [6]. In addition, the activity change, negative = inhibition in [2] was -11.4%; in [4] it was 0.394%. Moreover, the Potency entry in assay [3], in [7], in assay [8] and in assay [9] was “inactive” throughout. Also, in [5], the activity, negative = inhibition is -3.96%. The outcome in assay [10] was inactive.

As for `CS(=O)(=O)N1CCC2(CCCN(C(=O)Nc3cccc(F)c3)C2)CC1`, the Potency in assay [1] was > 11.4 µM; in assay [6], > 46 µM. In addition, the activity change, negative = inhibition in [2] is 3.4%; in assay [4] it was 10.8%. For the same molecule, the Potency result in assay [3], in assay [7], in assay [8] and in [9] was “inactive” in each case. Besides, the activity, negative = inhibition in assay [5] is -4.84%. In addition, in assay [10], the outcome was inactive.
